Bioassay records deposited in PubChem by The Scripps Research Institute Molecular Screening Center.
Compounds with a hit are over-represented: about 0.9% of the library has one in this group of screens.
SRC3 TRFRET art – TR-FRET detection interference compounds, artefact control for PPARgamma SRC-3 recruitment agonists, biochemical, TR-FRET ratio. TR-FRET artefact counter-screen, PPARgamma/SRC-3 format; stronger effect = higher value. TR-FRET ratio at 8 µM. actives 0.39% (n = 99,000). AID 1048, 2008
SRC1 TRFRET art – TR-FRET detection interference compounds, primary screen, artefact control for PPARgamma SRC-1 recruitment agonists, biochemical, TR-FRET emission ratio. actives 0.34% (n = 99,000). TR-FRET ratio at 8 µM. TR-FRET detection artefact counter-screen; stronger effect = higher value; in the data active means TR-FRET ratio above about 2300
PPARg SRC1 recr – PPARgamma agonists recruiting SRC-1 coactivator, primary screen, biochemical | activation, % at 8 µM | Peroxisome proliferator-activated receptor gamma (Homo sapiens), P37231 | actives 0.41% (n = 200,000) | AID 631, 2007 | PPARgamma-SRC-1 coactivator recruitment biochemical assay; in the data active means activation above about 19%;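 further: 0% = DMSO and 100% = reference agonist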
PPARg SRC-2 ag – agonists of PPARg-SRC-2 recruitment, primary screen, biochemical, HTS; actives 0.34% (n = 200,000); activation, % at 8 µM; Peroxisome proliferator-activated receptor gamma (Homo sapiens), P37231; PPARgamma LBD-SRC-2 recruitment; AID 1032, 2008; in the data active means activation above about 22%;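 further: 0% = vehicle and 100% = reference agonist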
TR-FRET SRC-2 ct – TR-FRET signal artefacts, primary screen, artefact control for PPARgamma SRC-2 agonist project, biochemical. TR-FRET artefact counter-screen; stronger effect = higher value. actives 0.4% (n = 200,000). TR-FRET ratio at 8 µM. AID 1049, 2008
PPARg SRC3 recr – PPARgamma agonists recruiting SRC-3 coactivator, primary screen, biochemical | Peroxisome proliferator-activated receptor gamma (Homo sapiens), P37231 | biochemical PPARgamma/SRC-3 coactivator recruitment assay | activation, % at 8 µM | actives 0.26% (n = 200,000); in the data active means activation above about 23%;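 further: 0% = DMSO and 100% = reference agonist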
PPARg SRC2 conf – agonists of PPARgamma SRC-2 coactivator recruitment, confirmation, biochemical, HTS | activation, % at 8 µM | shares compounds with PPARg SRC3 recr | actives 52% (n = 790) | biochemical SRC-2 recruitment by PPARgamma; in the data active means activation above about 22%;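 further: 0% = vehicle alone and 100% = reference agonist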
PPARg SRC1 conf – PPARgamma agonists recruiting SRC-1 coactivator, confirmation, biochemical; shares compounds with PPARg SRC3 recr; PPARgamma–SRC-1 coactivator recruitment biochemical assay; activation, % at 8 µM; actives 43% (n = 790); in the data active means activation above about 20%;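 further: 0% = vehicle wells and 100% = reference agonist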
PPARg SRC3 conf – PPARgamma-driven SRC-3 coactivator recruitment agonists, confirmation, biochemical. activation, % at 8 µM. biochemical PPARgamma-SRC-3 coactivator recruitment, agonist mode. actives 29% (n = 790). AID 1301, 2008. shares compounds with PPARg SRC3 recr; in the data active means activation above about 24%;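 further: 0% = vehicle wells and 100% = reference agonist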
Target sequence (P37231 whole entry, looked up): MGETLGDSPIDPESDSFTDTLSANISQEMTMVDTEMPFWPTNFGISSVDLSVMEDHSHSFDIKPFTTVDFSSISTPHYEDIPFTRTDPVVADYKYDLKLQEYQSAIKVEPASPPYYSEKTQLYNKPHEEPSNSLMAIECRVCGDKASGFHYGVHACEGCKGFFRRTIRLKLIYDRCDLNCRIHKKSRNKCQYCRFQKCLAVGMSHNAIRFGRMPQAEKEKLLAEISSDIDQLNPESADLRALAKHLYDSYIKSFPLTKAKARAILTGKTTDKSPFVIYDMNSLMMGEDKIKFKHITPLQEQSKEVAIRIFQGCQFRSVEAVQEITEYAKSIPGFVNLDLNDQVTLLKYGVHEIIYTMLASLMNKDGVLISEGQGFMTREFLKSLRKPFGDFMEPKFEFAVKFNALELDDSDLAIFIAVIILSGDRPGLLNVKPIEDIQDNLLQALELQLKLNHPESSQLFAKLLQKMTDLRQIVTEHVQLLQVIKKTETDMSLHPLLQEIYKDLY
Target sequence (Q9Y6Q9 whole entry, looked up): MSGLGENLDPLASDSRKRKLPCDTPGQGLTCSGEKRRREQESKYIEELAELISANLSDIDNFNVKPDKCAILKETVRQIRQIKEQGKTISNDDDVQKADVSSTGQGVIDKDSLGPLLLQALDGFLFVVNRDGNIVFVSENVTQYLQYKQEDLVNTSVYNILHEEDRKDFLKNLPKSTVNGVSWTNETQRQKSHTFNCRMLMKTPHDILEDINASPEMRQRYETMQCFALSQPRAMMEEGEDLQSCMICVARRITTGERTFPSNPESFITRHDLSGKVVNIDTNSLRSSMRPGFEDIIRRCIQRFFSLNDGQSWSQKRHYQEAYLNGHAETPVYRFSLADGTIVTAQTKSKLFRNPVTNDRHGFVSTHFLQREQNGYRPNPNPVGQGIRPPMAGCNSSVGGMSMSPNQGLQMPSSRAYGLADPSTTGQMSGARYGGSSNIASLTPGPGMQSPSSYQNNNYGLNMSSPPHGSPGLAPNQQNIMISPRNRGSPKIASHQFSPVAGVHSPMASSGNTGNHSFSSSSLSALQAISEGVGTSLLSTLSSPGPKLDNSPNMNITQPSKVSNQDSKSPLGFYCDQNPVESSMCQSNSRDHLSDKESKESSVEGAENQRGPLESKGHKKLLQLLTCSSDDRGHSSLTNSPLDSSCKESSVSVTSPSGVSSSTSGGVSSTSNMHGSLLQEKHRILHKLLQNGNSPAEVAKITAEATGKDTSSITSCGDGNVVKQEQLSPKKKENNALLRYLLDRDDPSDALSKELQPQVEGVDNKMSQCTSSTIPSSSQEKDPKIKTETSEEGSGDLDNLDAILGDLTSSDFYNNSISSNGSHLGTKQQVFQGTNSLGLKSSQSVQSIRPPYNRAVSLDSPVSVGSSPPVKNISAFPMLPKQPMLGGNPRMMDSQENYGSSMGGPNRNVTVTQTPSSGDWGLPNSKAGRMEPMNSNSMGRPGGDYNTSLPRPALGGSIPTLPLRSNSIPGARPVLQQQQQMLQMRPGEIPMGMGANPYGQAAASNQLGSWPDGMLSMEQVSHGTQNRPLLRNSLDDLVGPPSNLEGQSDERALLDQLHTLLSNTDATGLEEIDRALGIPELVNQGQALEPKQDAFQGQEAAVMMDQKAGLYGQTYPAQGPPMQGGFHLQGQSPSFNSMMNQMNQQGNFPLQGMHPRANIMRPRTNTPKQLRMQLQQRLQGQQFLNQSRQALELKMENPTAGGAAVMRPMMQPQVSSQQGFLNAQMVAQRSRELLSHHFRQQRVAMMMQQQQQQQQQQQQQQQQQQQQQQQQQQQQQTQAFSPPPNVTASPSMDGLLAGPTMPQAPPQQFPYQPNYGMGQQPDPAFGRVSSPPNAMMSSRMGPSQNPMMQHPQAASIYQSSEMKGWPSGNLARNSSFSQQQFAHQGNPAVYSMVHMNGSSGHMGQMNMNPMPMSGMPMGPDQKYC
Numbers without * were called inactive; x = no result given; ! = repeats disagree. Unless noted, no stated cut-off is given here; in the data, active means TR-FRET ratio above about 2000; inactive means the rest.

SMILES	SRC3 TRFRET art	SRC1 TRFRET art	PPARg SRC1 recr	PPARg SRC-2 ag	TR-FRET SRC-2 ct	PPARg SRC3 recr	PPARg SRC2 conf	PPARg SRC1 conf	PPARg SRC3 conf
CCn1c(C)nc2cc(S(=O)(=O)N3CCCC3)ccc21	x	x	1	24*	1843	-10	-2	2	2
CCN(CC)c1c(-c2ccccc2)c2cc(C)ccc2[nH]c1=O	1590	2033	4	6	1789	5	x	x	x
O=C(CSc1nnc(COc2cccc3cccnc23)o1)N1CCc2ccccc21	x	x	20*	0	1448	14	5	3	7
CC(C)(C)c1ccc(C(=O)NC(=S)NNC(=O)c2cccs2)cc1	1675	2055	9	15	1584	26*	7	6	9
COCCNC(=O)CSc1c2c(nc3ccc(Cl)cc13)CCCC2	2446*	2521*	39*	31*	2154*	20	19	10	12
COC(=O)c1cc(-c2ccc3c(c2)OCO3)nc2ccccc12	1427	1725	-1	-2	1616	-2	x	x	x
CCn1c(=O)cc(SCC(=O)NCCCN2CCN(c3ccc(F)cc3)CC2)c2ccccc21	x	x	87*	81*	3656*	101*	38*	23*	25*
COc1cccc2cc(C(=O)C3=C(O)C(=O)N(Cc4ccco4)C3c3cccnc3)oc12 (stereo unspecified)	x	x	27*	26*	2226*	40*	23*	14	14
Cn1c(=O)cc(SCC(=O)NCc2cccnc2)c2ccccc21	x	x	28*	22*	1858	38*	24*	18	17
CCCCCCCC(=O)N/N=C/c1cccnc1	x	x	20*	6	1642	9	5	3	6
CCOC(=O)c1cc(NC(=O)N2CCCCC2)c(C)nc1C	x	x	4	7	1618	-8	x	x	x
CCOC(=S)N/C(=N\S(=O)(=O)c1ccc(C)cc1)c1ccccc1	x	x	3	1	1557	-6	x	x	x
COc1ccc(CCNC2CC(=O)N(C3CCCCC3)C2=O)cc1OC (stereo unspecified)	1716	1852	-5	8	1586	7	x	x	x
CC(C)CC(NC(N)=O)C(=O)OCC(=O)N(Cc1ccccc1)Cc1ccccc1 (stereo unspecified)	1486	1955	6	-8	1536	4	x	x	x
COc1ccc2c(c1OC)C(=O)N1N=C(c3ccc(O)cc3)CC21 (stereo unspecified)	x	x	6	-2	1571	12	x	x	x
CC1(C)Cc2ccccc2-c2nc3n(c(=O)c21)CCS3	1484	1872	4	5	1747	7	x	x	x
S=C(NCc1ccc2c(c1)OCO2)Nc1ccc2nsnc2c1	3652*	3812*	61*	91*	2840*	56*	23*	28*	14
CCOC(=O)c1c(NC(=O)CSc2nnc(Cc3ccccc3)o2)sc(C(C)=O)c1C	x	x	16	36*	2328*	44*	20	13	15
CC1CCN(C(=O)C(C)c2ccc([N+](=O)[O-])cc2)CC1 (stereo unspecified)	1521	1699	4	-12	1214	0	x	x	x
COC(=O)c1cc2c(C)cc3ccc(C)cn3c-2c1C(=O)OC	x	x	26*	41*	2394*	47*	12	9	5
Cc1nc2ccc(NC(=O)c3cc(S(=O)(=O)N(C)c4ccccc4)ccc3Cl)cc2s1	1598	1567	-4	-3	1528	3	x	x	x
Oc1ccc(Br)cc1C=Nc1ccc2c3c(cccc13)CC2	1778	2243	9	11	1730	13	x	x	x
COCCCNc1oc(-c2cccs2)nc1S(=O)(=O)c1ccc(C)cc1	1632	1713	15	-2	1478	33*	2	14	16
